Reference: the supplement of paper PMC3334620
In all, about 33,000 sequences were measured (“E-score (-0.5 to 0.5)”: median about -0.032, highest 2% from about 0.36 on). For the sample, the highest values were picked, then their nearest neighbours and some sequences at random.

Target: T1, Sko1 (UniProt Q02100)
T1 sequence: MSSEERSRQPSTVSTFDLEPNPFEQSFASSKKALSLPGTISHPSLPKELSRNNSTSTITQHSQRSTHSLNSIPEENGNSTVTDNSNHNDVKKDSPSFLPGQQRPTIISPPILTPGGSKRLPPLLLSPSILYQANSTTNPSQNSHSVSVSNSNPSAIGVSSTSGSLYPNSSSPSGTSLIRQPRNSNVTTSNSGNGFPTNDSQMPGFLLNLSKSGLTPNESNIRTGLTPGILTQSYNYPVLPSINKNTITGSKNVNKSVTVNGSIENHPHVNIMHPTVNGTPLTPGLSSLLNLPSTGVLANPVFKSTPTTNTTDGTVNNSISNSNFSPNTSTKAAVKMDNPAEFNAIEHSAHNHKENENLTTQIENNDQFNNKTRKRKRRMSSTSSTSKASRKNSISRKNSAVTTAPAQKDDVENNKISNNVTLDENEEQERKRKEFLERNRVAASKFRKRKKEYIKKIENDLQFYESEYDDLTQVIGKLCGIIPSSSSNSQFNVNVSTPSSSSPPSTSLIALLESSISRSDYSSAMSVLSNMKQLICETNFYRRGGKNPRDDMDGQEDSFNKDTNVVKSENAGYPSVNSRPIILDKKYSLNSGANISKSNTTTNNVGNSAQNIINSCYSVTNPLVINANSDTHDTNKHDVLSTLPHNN
Assay: PBM E-score (8-mer binding enrichment) (E-score (-0.5 to 0.5)); higher = stronger / more preferred TF binding
Settings: protein concentration: 200 nM; construct: GST-full length
Summary of the method: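 Masliner-normalised scans of fluorescent anti-GST signal were the basis for scoring. That signal came from GST-tagged yeast transcription factors applied at about 100-200 nM to double-stranded universal all-10-mer Agilent arrays on fresh or once-stripped slides. Each ungapped eight-base word, pooled with its reverse complement, received an E-score from the Universal PBM Analysis Suite.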

Row | Sequence | PBM E-score
1 | GATGACGA | 0.474
2 | CTCCGTAC | -0.153
3 | ATAATACG | 0.376
4 | CCTTAAAA | 0.101
5 | ACTCAGCT | -0.174
6 | TCACGCAA | 0.384
7 | AAATCAGG | 0.0636
8 | ATTGACGG | 0.0348
9 | CACGATCG | 0.0307
10 | AATGACTA | 0.0941
11 | CAATTACA | 0.167
12 | AGACGCAC | 0.104
13 | ACGTTTCG | 0.347
14 | ACGTATCC | 0.389
15 | ACTCTCAA | -0.00162
16 | CACCTGGC | -0.0659
17 | AAACGTAA | 0.462
18 | GCGTACCA | 0.138
19 | CTGACGCC | 0.159
20 | GCACGTAA | 0.459
21 | CGTCAACG | 0.389
22 | AGCGTCAA | 0.166
23 | GCGTCAAC | 0.302
24 | GCGTGTCA | 0.216
25 | ACATTGAA | 0.166

Row | Sequence | PBM E-score
26 | AGCCCCCC | -0.355
27 | ACTACGGC | -0.0407
28 | GAGCTCCA | -0.129
29 | CAGTGACA | 0.0692
30 | CATATCCA | -0.129
31 | TGGCGTAA | 0.414
32 | GATACGCA | 0.351
33 | TCACGTGA | 0.336
34 | AACGTTAG | 0.176
35 | AATCAGGT | 0.113
36 | CGTAACGA | 0.366
37 | TGACGCCA | 0.453
38 | ACTTAGTC | -0.15
39 | ATACGCAT | 0.375
40 | ATGTCATC | 0.389
41 | TAATGCAA | 0.0655
42 | ATGCGTAC | 0.291
43 | CCGTATGC | -0.0726
44 | AACGTACG | 0.398
45 | CCTACGCC | -0.0487
46 | CGTGGTTC | 0.0129
47 | AATGAGTA | 0.178
48 | CGGCATAC | -0.00615
49 | GCACGTGA | 0.387
50 | CATCGTCC | 0.0258

Row | Sequence | PBM E-score
51 | GCGTACCC | -0.00205
52 | AACGTGAT | 0.333
53 | AACTTACC | -0.0258
54 | CGTCAATC | 0.365
55 | ACACGTTG | 0.188
56 | ACATATGT | 0.29
57 | ATCATATA | 0.244
58 | GTCATCAA | 0.33
59 | ACGTGGTA | 0.391
60 | GTACATCA | 0.366
61 | AGCGCGAA | 0.13
62 | ACTCCACG | 0.0133
63 | GGACGTCC | -0.151
64 | CACTATCG | -0.0728
65 | ATGCTAAT | 0.209
66 | CGTGGGAA | 0.00507
67 | TAGATAGA | 0.0341
68 | CCGCTGTC | -0.153
69 | GATCAAAA | 0.0898
70 | GCTTAGCC | -0.313
71 | ACCTGGCT | -0.232
72 | CCAAACCG | -0.149
73 | CTTTACGA | 0.218
74 | CAACGTGA | 0.182
75 | ACGACGTA | 0.446

Row | Sequence | PBM E-score
76 | CCCGTAGC | -0.291
77 | TTCATAAA | 0.0982
78 | CTCTGATA | 0.0155
79 | GTCTTTAA | 0.178
80 | ACATCATG | 0.393
81 | GAAACGAA | 0.115
82 | GCGTCCAC | -0.0966
83 | GTACGTCA | 0.491
84 | CACGCATA | 0.0358
85 | ATAAAACC | -0.0531
86 | ATACGTTA | 0.436
87 | AACGTAGA | 0.357
88 | CTGGATGC | -0.36
89 | CTGGTTAC | -0.00958
90 | CCGTGTTA | -0.0886
91 | ATATTACC | 0.251
92 | ACGTCGCC | 0.327
93 | ACGTTAGA | 0.265
94 | TTCGTAAA | 0.32
95 | CTAGTTAC | 0.099
96 | ACTACTGC | -0.0692
97 | GCGTAGCC | 0.00349
98 | ATTAGGTC | 0.207
99 | AGTCACGA | 0.103
100 | TCGTGAAA | 0.0383

Row | Sequence | PBM E-score
101 | AGACAGTG | -0.112
102 | AAACGTCT | 0.341
103 | TGTCACAA | 0.133
104 | ATCGTACG | 0.282
105 | AGTATGCA | -0.0795
106 | AACGCAAA | 0.175
107 | GTAACTTA | 0.262
108 | TATGACCA | 0.178
109 | CCGCCATA | -0.182
110 | CACGCAAA | 0.26
111 | CCGATGAA | -0.198
112 | ACAAGGGT | -0.0251
113 | AGTCCCTG | -0.259
114 | GACGTGGA | 0.23
115 | CTACTCAC | 0.168
116 | ACTCCTGA | -0.0495
117 | CATTACGG | 0.292
118 | ACGTTCGA | 0.248
119 | ACGTACTA | 0.426
120 | ACGTTTTG | 0.393
121 | CGTATACG | 0.393
122 | CGCAGATA | -0.00801
123 | AATTACCC | 0.0055
124 | CGCTCTTA | 0.112
125 | ATGCGTAA | 0.437

Row | Sequence | PBM E-score
126 | CCGCTTCC | -0.273
127 | CTATAGGA | 0.0338
128 | AATACGCG | 0.287
129 | GCCTCAGA | -0.148
130 | ATGTATAC | 0.247
131 | ATTCGCTG | 0.0204
132 | AACCATAT | 0.119
133 | GCGATGAC | 0.374
134 | ATACGAAA | 0.346
135 | CAAGGTCA | -0.144
136 | GGATTCAC | -0.215
137 | AAGACGCC | -0.165
138 | CCACTCGC | -0.25
139 | AGAATGAC | 0.377
140 | CTACGAAC | 0.0886
141 | ACCTACGC | 0.293
142 | CAATTACG | 0.455
143 | ACGTTTAT | 0.388
144 | CCTCGTCC | -0.209
145 | CAGGCTCC | -0.335
146 | ATCGCTAG | -0.0122
147 | CTACATCA | 0.375
148 | CCATCATA | 0.0672
149 | AATATGAG | 0.146
150 | CTGTCGGC | -0.148

Row | Sequence | PBM E-score
151 | AAGTACCG | -0.032
152 | GCGTGCCA | -0.151
153 | ACATGACG | 0.474
154 | ATTCGTCC | 0.119
155 | CAACGCAG | -0.0699
156 | AGTATTAA | 0.261
157 | CATTGAGG | -0.021
158 | GACATCAC | 0.382
159 | AATGCCTA | -0.0242
160 | CTCGTAAA | 0.139
161 | GTTCCGCA | 0.00536
162 | CGACGTAG | 0.368
163 | AAGTAACG | 0.0665
164 | GCGTGCGA | -0.0187
165 | CTACGAAA | 0.214
166 | CGCTATGC | 0.147
167 | GGCGGACC | -0.321
168 | CCGTGTAG | -0.181
169 | AATTACAT | 0.375
170 | CCATGACA | 0.163
171 | CCTCATCC | -0.292
172 | CCCTGATA | -0.149
173 | AAGCACGG | -0.00706
174 | TACCATCA | -0.0837
